An excerpt weighted towards active compounds, which were near 1.8% of everything screened.
Exocytosis inh – blocks lytic granule exocytosis; AID 651702; inhibition, % at 10 µM; 360,000 compounds, 0.66% hits; TALL-104 LAMP-1 surface exposure, flow cytometry; cells stimulated with thapsigargin and PMA;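 active = inhibition above about 55%, limit read from the data; inconclusive = no clear call, values can overlap the other calls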
ABCB6 inh MLPCN – blocks the human ABCB6 transporter | K562-ABCB6 porphyrin accumulation, flow cytometry, 1 h; stronger effect = lower value | fluorescence ratio to DMSO, % at 10 µM | 360,000 compounds, 0.19% hits | AID 602162;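 active = fluorescence ratio to DMSO below 75%, the collection mean minus 3 SD; inconclusive = too few cells collected in the well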;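 also: signal is porphyrin accumulated inside mitochondria; 100% equals median channel fluorescence of DMSO control wells; lower ratio means ABCB6 inhibition with less porphyrin fluorescence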
Target sequence (Q9NP58 whole entry, looked up): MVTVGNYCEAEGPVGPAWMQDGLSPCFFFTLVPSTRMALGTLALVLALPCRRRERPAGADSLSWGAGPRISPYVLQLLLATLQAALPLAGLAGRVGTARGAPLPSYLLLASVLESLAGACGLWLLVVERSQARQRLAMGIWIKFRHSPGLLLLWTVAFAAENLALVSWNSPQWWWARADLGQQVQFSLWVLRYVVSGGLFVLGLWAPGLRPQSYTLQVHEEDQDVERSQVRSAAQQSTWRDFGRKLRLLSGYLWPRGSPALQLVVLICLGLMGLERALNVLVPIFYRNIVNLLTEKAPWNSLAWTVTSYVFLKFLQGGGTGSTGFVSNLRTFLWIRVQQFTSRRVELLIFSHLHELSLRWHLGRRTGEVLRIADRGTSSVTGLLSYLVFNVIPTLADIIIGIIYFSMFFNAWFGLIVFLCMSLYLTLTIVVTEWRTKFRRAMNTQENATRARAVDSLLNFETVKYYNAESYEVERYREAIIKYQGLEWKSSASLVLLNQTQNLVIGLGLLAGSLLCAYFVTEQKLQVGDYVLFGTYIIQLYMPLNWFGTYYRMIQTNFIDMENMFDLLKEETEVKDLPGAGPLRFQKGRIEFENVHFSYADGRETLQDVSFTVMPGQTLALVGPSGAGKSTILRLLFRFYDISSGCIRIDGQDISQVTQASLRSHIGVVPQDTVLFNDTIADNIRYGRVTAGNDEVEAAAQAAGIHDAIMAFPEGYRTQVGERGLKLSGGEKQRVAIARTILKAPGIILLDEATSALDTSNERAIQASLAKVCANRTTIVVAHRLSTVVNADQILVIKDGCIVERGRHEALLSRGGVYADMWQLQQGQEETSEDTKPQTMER
Myeloid diff MLP – compounds promoting myeloid differentiation; calls only at 10 µM; 360,000 compounds, 1% hits; AID 624256; ER-HoxA9 myeloid progenitors, lysozyme-GFP differentiation, flow cytometry;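 active = normalized GFP-positive differentiation at or above the plate's own cutoff, the solvent-only control mean plus 3 SD; inconclusive = no clear call, values can overlap the other calls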;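 also: cells exposed to compound for four days before flow analysis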
The depositor's hits bear a star; i = inactive; ? = inconclusive; / = no result given; + = active, no number.

SMILES	Exocytosis inh	ABCB6 inh MLPCN	Myeloid diff MLP
CC(=O)OC1COC(OC(C)=O)CO1 (centres undefined)	-1.0	105.0	i
Fc1ccc2c(c1)/C(=N/Nc1ccccn1)CCS2	3.3	97.0	i
COc1cc2ccc(C(C)=NNC(N)=S)cc2cc1OC	-2.4	230.0	+
CCCC(=O)Nc1ccc2nc(C)n(Cc3ccccc3Cl)c(=O)c2c1	2.6	94.0	i
CN(Cc1ccccc1)c1nc2c(c(=O)n(C)c(=O)n2C)n1CCCc1ccccc1	65.7*	86.0	i
Cc1ccc(Nc2nc(N/N=C/c3c[nH]c4ccccc34)nc(N3CCOCC3)n2)cc1	63.1*	91.0	i
COc1ccccc1OCCNc1nc2c(c(=O)n(C)c(=O)n2C)n1C	-0.8	90.0	i
COc1ccc(O)c(C(=O)C2c3ccccc3C(=O)N2c2ccc(C)cc2)c1 (centres undefined)	-0.4	101.0	i
O=C(c1ccc(Cl)c([N+](=O)[O-])c1)N(Cc1ccco1)C1CCS(=O)(=O)C1 (centres undefined)	-1.1	101.0	+
CCc1ccc(S(=O)(=O)N/N=C\c2ccc3c(c2)OCO3)cc1	-12.1	103.0	i
O=C(NC(Cc1ccccc1)C(=O)O)/C(=C/c1ccc(Br)cc1)NC(=O)c1ccc(Br)o1 (centres undefined)	8.1	94.0	i
CCOC(=O)Nc1ccc(=O)n(Cc2c(Cl)cccc2Cl)c1	0.8	102.0	i
Nc1ccccc1Nc1ccccc1	8.4	193.0	+
Cc1oc(-c2ccc(Cl)cc2)nc1CN1CCCC(C(=O)NCc2ccco2)C1 (centres undefined)	-1.4	98.0	+
COc1cc(-c2coc3c(C(=O)NC4CCCCC4)cccc23)ccc1O	8.0	90.0	i
Nc1[nH]c(C(=O)c2ccccc2)c(-c2ccncc2)c1C(=O)NC1CC1	0.0	116.0	i
CCC1CCCCN1C(=O)c1cc(COc2ccc(-n3cncn3)cc2)on1 (centres undefined)	-1.5	96.0	i
Cc1cccc(NC(=O)COc2cccc3c2CCN(Cc2ccccc2)C3=O)c1C	-3.0	109.0	+
CN1CCN(Cc2nc(Cc3cccc(F)c3)no2)CC1c1ccccc1 (centres undefined)	3.3	100.0	i
CC1(C(=O)NS(=O)(=O)c2ccc(Cl)cc2)CCN1C(=O)C1(c2ccccc2)CCCC1 (centres undefined)	6.3	101.0	i
CC[n+]1c(/C=C2\Sc3ccccc3N2C)ccc2cccc(C)c21	67.5*	/	?
CCOC(=O)/C(C#N)=C\c1ccc(CC)s1	-0.1	109.0	i
O=[N+]([O-])c1ccc(NCCCc2ccccc2)cc1	5.1	94.0	i
COc1cc(/C=C/C(=O)c2cccc([N+](=O)[O-])c2)cc(OC)c1OC	-1.8	102.0	?
Cc1ccc(OCC(=O)Nc2ccon2)c([N+](=O)[O-])c1	-1.5	94.0	i
SMILES	Exocytosis inh	ABCB6 inh MLPCN	Myeloid diff MLP
COc1ccc(C(=O)N/C(=C\c2cn(S(=O)(=O)N(C)C)c3ccccc23)C(=O)NCCN2CCOCC2)cc1	2.2	105.0	i
COc1cccc(/C=N/NC(=O)c2c(-c3ccccc3)noc2C)c1O	-7.9	94.0	+
CC(C)CC(=O)Nc1nnc(SCC(=O)Nc2nccs2)s1	3.1	102.0	i
O=C(Cc1nc2ccccc2[nH]c1=O)c1ccccc1	16.5	447.0	+
O=C(CN1C(=O)NC2(CCCC2)C1=O)NCc1ccco1	-0.3	98.0	i
CCCN1CCC(=O)N([C@H](CSc2ccc(Br)cc2)Cc2ccccc2)CC1	-16.6	100.0	+
COc1ccc2[nH]c(=O)c(CN(C(=O)C(C)C)c3ccccc3OC)cc2c1	13.2	102.0	+
O=C(O)Cc1sc(Nc2cccc3ccccc23)nc1-c1ccccc1	2.7	111.0	i
COc1ccc2nc(C)cc(N3CCOCC3)c2c1	-1.9	88.0	i
CS(=O)(=O)c1ccc(N2CCN(c3ccccn3)CC2)c([N+](=O)[O-])c1	-5.0	94.0	i
CCN1C/C(=C\c2cccc([N+](=O)[O-])c2)C(=O)/C(=C/c2cccc([N+](=O)[O-])c2)C1	82.8*	89.0	i
CCOC(=O)c1c(NC(=O)Cn2cnc3scc(-c4ccc(C)cc4)c3c2=O)sc(C)c1C	0.8	98.0	i
CC(NCC(=O)Nc1ccccc1C(=O)NC1CC1)c1ccc(S(C)(=O)=O)cc1 (centres undefined)	-1.4	95.0	i
N#CC1=C(S)N(c2ccc(F)cc2)C2(CCCCC2)NC1=O	80.6*	99.0	i
CCOC(=O)c1cnc2c(C)cccc2c1NCc1ccco1	-2.9	101.0	+
COc1ccc(N(C(=O)CCl)C(C(=O)NCCc2ccccc2)c2cccs2)cc1Cl (centres undefined)	9.0	25.0*	?
O=C(CSc1ccccc1F)Nc1ccc2c(c1)OCO2	1.1	97.0	i
Cc1noc(C)c1COc1ccccc1C(=O)N(C)CC(=O)Nc1ccc(F)c(F)c1F	-2.2	97.0	i
Nc1ccccc1Sc1nc2ccccc2[nH]1	61.2*	105.0	i
CCN(c1ccccc1)S(=O)(=O)c1cc(C(=O)Nc2ccc(F)c(F)c2)ccc1F	6.3	100.0	+
COc1cc(NC(=O)[C@@H](NC(=O)N2CCn3c2nc2ccccc23)C(C)C)cc(OC)c1	-2.5	92.0	+
CC1(c2nnnn2Cc2ccccc2)CCC(=O)N1CC1CCCCC1 (centres undefined)	3.2	99.0	i
C/C(=C\c1ccccc1)C(=O)Nc1nc2ccc([N+](=O)[O-])cc2s1	-2.2	96.0	i
CCN(CCS(=O)(=O)c1ccc(Br)cc1)Cc1nc2ccccc2c(=O)[nH]1	0.9	90.0	i
COc1cccc(OCCSc2nnc3sc4ccccc4n23)c1	-1.1	103.0	i
SMILES	Exocytosis inh	ABCB6 inh MLPCN	Myeloid diff MLP
COc1cc(C(=O)Nc2cc(-c3ccccc3)[nH]n2)cc(OC)c1OC	-0.3	101.0	i
C=CCC(Nc1ccccc1)C12C=CC(O1)C(C(=O)OC)=C2C(=O)OC (centres undefined)	89.8*	93.0	?
CCN(C(=O)COC(=O)c1ccc2ccccc2n1)c1c(N)n(Cc2ccccc2)c(=O)[nH]c1=O	0.5	98.0	i
CSc1nsc(/C=C/Nc2ccc(C)cc2)c1C#N	1.7	/	+
CCN(CC)C(=O)C1=C(C)N(Cc2ccccc2)C(=O)C(CC(=O)NC2CCCCC2)C1 (centres undefined)	-1.7	101.0	i
CCC1CCCCN1S(=O)(=O)c1ccc(NC(=O)C2CC(=O)N(C(C)(C)C)C2)cc1 (centres undefined)	-2.9	98.0	i
COCc1nc2oc3ccccc3c(=O)c2cc1C(=O)OC	-11.8	97.0	i
CC(C)(C)C(=O)NC(=S)NCc1ccccc1	2.8	95.0	i

Source: PubChem (NMMLSC)
